# Test results taken from PubChem BioAssay (NCATS).
# “And” between values parts separate entries of the source, which are not always exact repeats. Identical values can stand only once. Inconclusive results are not listed. The source made the active and inactive calls. Unless noted, calls come from the whole dose curve; as a rule, active = well fitted inhibition curve with a large enough effect; inconclusive = small, poorly fitted or top-dose-only effect; inactive = flat fitted curve, though single readings scatter.
# Assays:
# [1] = qHTS drug screen for cell cycle checkpoint inhibitors in PARPi-resistant BRCA-mutant ovarian cancer cell lines. (AID 1963452; calls by dose curve; note: potency is the fitted concentration of half-maximal effect); conditions: PEO1/OlaR viability, CellTiter-Glo luminescence, 96 h; for Z-AUC: stronger effect = lower value
# How it was run: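 PEO1, PEO4 and PEO1/OlaR ovarian cancer cells, 600 per well, exposed 96 h at 37C to a dilution series. Viability read by CellTiter-Glo luminescence, normalized to DMSO and empty wells; activity summarized as Z-AUC.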
# [2] = qHTS for identification of novel therapeutic agents for treatment of microphthalmiaassociated transcription factor (MiT) renal cell carcinoma (RCC) (AID 1963991; calls by dose curve; note: potency is the fitted concentration of half-maximal effect;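 for z-score: curves scaled with 100% = DMSO viability and 0% = empty wells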); conditions: CellTiter-Glo, 48 h; for z-score: stronger effect = lower value
# How it was run: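 UOK109/UOK124/UOK145 (TFE3 fusions, three partners); 500 cells/well; MIPE v4.0, 1912 cpds, 11 conc.; 48 h, 37 C; CellTiter-Glo, 15 min RT; lum. Norm.: DMSO 100%, empty 0%.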
# [3] = qHTS profiling for inhibitors of Plasmodium falciparum proliferation (AID 504749);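 note: 0% = DMSO vehicle and full inhibition = artemisinin control; nearly all actives have a fitted effect of over 60% in size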; conditions: P. falciparum in erythrocytes, SYBR Green DNA, 72 h
# How it was run: (§1)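 P. falciparum-infected erythrocytes (0.3% parasitemia, 2.5% hematocrit) incubated with compound 72 h at 37 C, 5% CO2. Parasite DNA detected by SYBR Green after lysis, overnight at room temperature; normalised to 0.29 uM artemisinin and DMSO.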
# 3D7 = test: as above; conditions: P. falciparum in erythrocytes, SYBR Green DNA, 72 h; series mostly up to 28.7 µM
# How it was run: as §1
# 7G8 = test: as above; conditions: P. falciparum in erythrocytes, SYBR Green DNA, 72 h; series mostly up to 28.7 µM
# How it was run: as §1
# AA1029 = test: as above; conditions: P. falciparum in erythrocytes, SYBR Green DNA, 72 h; series mostly up to 28.7 µM
# How it was run: as §1
# AS120 = test: as above; conditions: P. falciparum in erythrocytes, SYBR Green DNA, 72 h; series mostly up to 28.7 µM
# How it was run: as §1
# ATS189 = test: as above; conditions: P. falciparum in erythrocytes, SYBR Green DNA, 72 h; series mostly up to 28.7 µM
# How it was run: as §1
# ATS95 = test: as above; conditions: P. falciparum in erythrocytes, SYBR Green DNA, 72 h; series mostly up to 28.7 µM
# How it was run: as §1
# C2A = test: as above; conditions: P. falciparum in erythrocytes, SYBR Green DNA, 72 h; series mostly up to 28.7 µM
# How it was run: as §1
# CP185 = test: as above; conditions: P. falciparum in erythrocytes, SYBR Green DNA, 72 h; series mostly up to 28.7 µM
# How it was run: as §1
# CP191 = test: as above; conditions: P. falciparum in erythrocytes, SYBR Green DNA, 72 h; series mostly up to 28.7 µM
# How it was run: as §1
# CP192 = test: as above; conditions: P. falciparum in erythrocytes, SYBR Green DNA, 72 h; series mostly up to 28.7 µM
# How it was run: as §1
# CP194 = test: as above; conditions: P. falciparum in erythrocytes, SYBR Green DNA, 72 h; series mostly up to 28.7 µM
# How it was run: as §1
# CP201 = test: as above; conditions: P. falciparum in erythrocytes, SYBR Green DNA, 72 h; series mostly up to 28.7 µM
# How it was run: as §1
# CP203 = test: as above; conditions: P. falciparum in erythrocytes, SYBR Green DNA, 72 h; series mostly up to 28.7 µM
# How it was run: as §1
# CP211 = test: as above; conditions: P. falciparum in erythrocytes, SYBR Green DNA, 72 h; series mostly up to 28.7 µM
# How it was run: as §1
# [4] = measured here: PEO1 parental Z-AUC
# [5] = TFE3-RCC UOK109 viability, measured here: UOK109 Z-AUC
# [6] = TFE3-RCC viability, measured here: UOK124 Z-AUC
# [7] = TFE3-RCC viability, measured here: UOK145 Z-AUC
# [8] = at 28.7 µM (top of the series), parasite line A
# [9] = at 28.7 µM (top of the series), parasite line B
smiles,measurement,setting,value
Cn1c(=O)c2[nH]cnc2n(C)c1=O,Z-AUC,[1],0.347 (inactive)
same,Z-AUC,[1]; [4],0.72
same,Z-AUC,[1]; measured here: PEO4 Z-AUC,0.784
same,z-score,[2]; [5],1.09
same,z-score,[2]; [6],0.242
same,z-score,[2]; [7],0.63
same,"activity, negative = inhibition",[3]; [8],0.326% (inactive)
same,"activity, negative = inhibition",[3]; [9],0.99% (inactive)
same,Potency,3D7,inactive
same,Potency,7G8,inactive
same,Potency,AA1029,inactive
same,Potency,AS120,inactive
same,Potency,ATS189,inactive
same,Potency,ATS95,inactive
same,Potency,C2A,inactive
same,Potency,CP185,inactive
same,Potency,CP191,inactive
same,Potency,CP192,inactive
same,Potency,CP194,inactive
same,Potency,CP201,inactive
same,Potency,CP203,inactive
same,Potency,CP211,inactive
CN(C)C(=O)C(CCN1CCC(O)(c2ccc(Cl)cc2)CC1)(c1ccccc1)c1ccccc1,Z-AUC,[1],-1.16 (inactive)
same,Z-AUC,[1]; [4],-0.647
same,Z-AUC,[1]; measured here: PEO4 Z-AUC,-0.794
CS(=O)(=O)Nc1ccc([N+](=O)[O-])cc1Oc1ccccc1,Z-AUC,[1],1.34 (inactive)
same,Z-AUC,[1]; [4],1.22
same,Z-AUC,[1]; measured here: PEO4 Z-AUC,1.35
same,z-score,[2]; [5],1.08
same,z-score,[2]; [6],0.234
same,z-score,[2]; [7],0.487
same,"activity, negative = inhibition","[3]; at 12.8 µM (top of the series), parasite line A",15.2% (inactive)
same,"activity, negative = inhibition","[3]; at 12.8 µM (top of the series), parasite line B",9.68% (inactive)
same,Potency,3D7,inactive
same,Potency,7G8,inactive
same,Potency,AA1029,inactive
same,Potency,AS120,inactive
same,Potency,ATS189,inactive
same,Potency,ATS95,inactive
same,Potency,C2A,inactive
same,Potency,CP185,inactive
same,Potency,CP191,inactive
same,Potency,CP192,inactive
same,Potency,CP194,inactive
same,Potency,CP201,inactive
same,Potency,CP203,inactive
same,Potency,CP211,inactive
COc1ccccc1OCC(O)CN1CCN(CC(=O)Nc2c(C)cccc2C)CC1 (configuration not stated),Z-AUC,[1],-0.161 (inactive)
same,Z-AUC,[1]; [4],0.571
same,Z-AUC,[1]; measured here: PEO4 Z-AUC,0.54
same,z-score,[2]; [5],0.18
same,z-score,[2]; [6],0.373
same,z-score,[2]; [7],-0.0249
same,"activity, negative = inhibition",[3]; [8],2.52% (inactive)
same,"activity, negative = inhibition",[3]; [9],-6.5% (inactive)
same,Potency,3D7,inactive
same,Potency,7G8,inactive
same,Potency,AA1029,inactive
same,Potency,AS120,inactive
same,Potency,ATS189,inactive
same,Potency,ATS95,inactive
same,Potency,C2A,inactive
same,Potency,CP185,inactive
same,Potency,CP191,inactive
same,Potency,CP192,inactive
same,Potency,CP194,inactive
same,Potency,CP201,inactive
same,Potency,CP203,inactive
same,Potency,CP211,inactive
COC(=O)Nc1nc2ccc(C(=O)c3cccs3)cc2[nH]1,Potency,[1],69.2 nM (active)
same,Z-AUC,[1]; [4],-1.94
same,Z-AUC,[1]; measured here: PEO4 Z-AUC,-1.92
same,Potency,"[2]; TFE3-RCC UOK109 viability, active = Z-AUC below -0.8 in all three lines",8.33 nM (active)
same,z-score,[2]; [5],-2.2
same,z-score,[2]; [6],-3.02
same,z-score,[2]; [7],-1.81
same,"activity, negative = inhibition",[3]; [8],-6.79% (inactive)
same,"activity, negative = inhibition",[3]; [9],11.2% (inactive)
same,Potency,3D7,inactive
same,Potency,7G8,inactive
same,Potency,AA1029,inactive
same,Potency,AS120,inactive
same,Potency,ATS189,inactive
same,Potency,ATS95,inactive
same,Potency,CP185,inactive
same,Potency,CP191,inactive
same,Potency,CP192,inactive
same,Potency,CP194,inactive
same,Potency,CP201,inactive
same,Potency,CP203,inactive
same,Potency,CP211,inactive
Cc1ccccc1N1C(=O)c2cc(S(N)(=O)=O)c(Cl)cc2NC1C (configuration not stated),Z-AUC,[1],-0.939 (inactive)
same,Z-AUC,[1]; [4],-0.663
same,Z-AUC,[1]; measured here: PEO4 Z-AUC,-0.859
same,z-score,[2]; [5],0.956
same,z-score,[2]; [6],0.478
same,z-score,[2]; [7],-0.147
C[C@H]1c2cccc(O)c2C(O)=C2C(=O)[C@]3(O)C(O)=C(C(N)=O)C(=O)[C@@H](N(C)C)[C@@H]3[C@@H](O)[C@@H]21,Z-AUC,[1],0.309 (inactive) and -0.104 (inactive)
same,Z-AUC,[1]; [4],0.47 and 0.545
same,Z-AUC,[1]; measured here: PEO4 Z-AUC,0.542 and 0.724
CC(C(=O)O)c1cccc(C(=O)c2ccccc2)c1 (configuration not stated),Z-AUC,[1],0.0263 (inactive)
same,Z-AUC,[1]; [4],0.275
same,Z-AUC,[1]; measured here: PEO4 Z-AUC,0.507
same,z-score,[2]; [5],0.978
same,z-score,[2]; [6],0.474
same,z-score,[2]; [7],0.0276
CCN1CCCC1CNC(=O)c1cc(S(=O)(=O)CC)c(N)cc1OC (configuration not stated),Z-AUC,[1],1.05 (inactive)
same,Z-AUC,[1]; [4],0.594
same,Z-AUC,[1]; measured here: PEO4 Z-AUC,0.466
same,z-score,[2]; [5],0.976
same,z-score,[2]; [6],0.754
same,z-score,[2]; [7],0.815
